# High-throughput results as filed in PubChem.
# Hits are enriched below; roughly 3.1% of the tested compounds scored in any of these assays.
# Mot1-301 SUMO: blocks SUMOylation pathway, rescuing yeast Mot1-301 growth; AID 2716; S. cerevisiae Mot1-301 growth rescue, ATP luminescence, 38.5C; percent above DMSO median, 100 means doubled; growth rescue, % at 18.8 µM; 1% of 320,000 active;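 active means every valid replicate shows activation above 250% relative to neutral control wells; inactive means the rest, any valid replicate at or below 250%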
# ATG4B inhibitor: blocks human ATG4B protease cleavage of LC3 substrate | Q9Y4P1 | ATG4B cleavage of LC3-PLA2, NBD-HPC fluorescence, 1 h | inhibition, % at 8.33 µM | 0.51% of 340,000 active | AID 504462; in the data active means inhibition above about 40%
# FAS TE block: inhibitors of human fatty acid synthase thioesterase domain; 0.67% of 360,000 active; inhibition, % at 15 µM; recombinant FAS-TE, OMFH fluorogenic substrate, fluorescence endpoint; P49327;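 active means compounds whose normalised, plate-corrected inhibition of enzyme fluorescence in the single-dose primary screen is 50% or more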
# Calb FLC: affects C. albicans growth with fluconazole | growth inhibition, % (no concentration beside the values) | C. albicans CaCi-2 (fluconazole-resistant clinical isolate) + fluconazole, Alamar Blue growth, 48 h | 0.57% of 300,000 active;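 active means growth inhibition above about 58% in most replicates, limit read from the data, passing the limit was not always enough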;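 further: all wells also contain fluconazole at 8 µg/ml as a sub-toxic cotreatment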
# NadD block: NadD (S. aureus) enzyme inhibition; purified NadD enzyme, colorimetric absorbance read-out; inhibition, % at 20 µM; 0.78% of 360,000 active; in the data active means inhibition above about 26%
# ATG4B confirm: confirmation of human ATG4B inhibitors; ATG4B protease fluorescent substrate cleavage assay; shares compounds with ATG4B inhibitor; AID 504757; 92% of 320 active; inhibition, % at 8.33 µM; in the data active means inhibition above about 39%
# PLA2 counter: inhibits human PLA2, flagging false ATG4B inhibitors. inhibition, % at 8.33 µM. shares compounds with ATG4B inhibitor. purified PLA2, NBD-C6-HPC fluorescence, 45 min. AID 588402. 66% of 1,600 active; in the data active means inhibition above about 50%
# A number is an active result; . = inactive; ? = inconclusive; / = not tested or not shown.
SMILES,Mot1-301 SUMO,ATG4B inhibitor,FAS TE block,Calb FLC,NadD block,PLA2 counter,others
CCOc1cc(C(N)=O)cc(Br)c1OCc1ccccc1,.,46.2,.,.,.,60.3,
COc1ccccc1NS(=O)(=O)c1cccc(NC(=O)Nc2cccc(Cl)c2)c1,.,44,.,.,.,59,
C#Cc1ccc([C@@H]2C=C(C(=O)O)O[C@H](OCC)[C@H]2CCCO)cc1,.,59,.,.,.,72,
CC(=O)N1CCN(C(=O)CNC(=O)c2ccc(C)s2)CC1,/,.,.,/,.,/,
CC(=O)N1N=C(c2ccc3ccccc3c2)OC1(C)C,.,.,.,?,.,/,
Cc1ccc(O)c(-c2cc(-c3ccccc3C)[nH]n2)c1,/,55.5,.,.,.,61.9,
COc1ccc([C@@H]2[C@@H]3C(=O)N(C(C)(C)C)C(=O)[C@@H]3[C@]3(Cc4ccccc4)C(=O)N(c4cccc(C)c4)C(=O)N23)cc1,.,.,.,.,.,/,
Clc1ccccc1Cn1nnc(-c2ccccc2)n1,.,.,.,.,.,/,
CC1(C)C(C#N)=C(N)OC2=C1C(=O)CCC2,.,.,.,.,.,/,
CCN(Cc1ccccc1)C(=O)c1cccc(OC2CCN(C(=O)C3CC3)CC2)c1,.,43,.,.,.,.,
CCOC(CCNC(=O)c1cc(-c2cccs2)nc2ccccc12)OCC,.,.,.,.,.,/,
O=C1CCCc2oc3c(cc(NS(=O)(=O)c4ccc5c6c(cccc46)C(=O)N5)c4ccccc43)c21,.,.,.,.,.,/,
COc1cc(C#Cc2c(-c3cncn3C)n(C)c3ccc(-c4cc(OC)c(OC)c(OC)c4)cc23)cc(OC)c1,.,.,.,/,.,/,
CCCCC[C@@H]1C=C(C(=O)O)[C@H](c2ccc3c(c2)OCO3)N1S(=O)(=O)c1ccc(C)cc1,/,50,.,/,.,57,
Cc1ccc(-c2[nH]nc3c2C(c2ccc(OC(=O)N4CCOCC4)cc2)C(C#N)=C(N)O3)cc1 (stereo not given),.,43,.,.,.,.,ATG4B confirm=78
O=C(Nc1ccc(Cl)cc1C(F)(F)F)c1ccccc1,.,.,.,.,.,/,
O=C1NC(=O)C2(CCCC2)N1,/,.,.,/,.,/,
Cc1ccc(O)c(-c2cc(-c3ccccc3[N+](=O)[O-])[nH]n2)c1,.,73.3,.,.,.,66.5,
CCOC(=O)Cn1nnnc1CN(Cc1cccs1)Cc1cc2cc(C)cc(C)c2[nH]c1=O,.,.,.,.,.,/,
COc1ccc(S(=O)Cc2ccc(C(=O)N3CCN(c4cccc(C)c4C)CC3)o2)cc1 (stereo not given),.,.,.,.,.,/,
CCc1nc2ccc(C(=O)NCCCn3ccnc3)cn2c1N(C)Cc1cc2ccccc2s1,/,/,.,/,.,/,
COc1c(Br)cc(C(N)=O)cc1OCc1ccccc1,.,66.6,.,.,.,72.3,
COc1cc2c(cc1NC(=O)COC(=O)[C@@H](NS(=O)(=O)c1cccc(Cl)c1)C(C)C)oc1ccccc12,.,47.0,.,.,.,62.6,
Cc1ccc(S(=O)(=O)N(C)c2c(C)ccc(S(=O)(=O)N3CCN(C)CC3)c2C)cc1,.,.,.,.,.,/,
N=C1/C(=C/c2coc3ccccc3c2=O)C(=O)N=C2SC(c3ccco3)=NN12,.,45,.,.,.,.,
SMILES,Mot1-301 SUMO,ATG4B inhibitor,FAS TE block,Calb FLC,NadD block,PLA2 counter,others
Cc1nn(CCCC(=O)Nc2cc(Oc3ccc(F)cc3)cc([N+](=O)[O-])c2)c(C)c1[N+](=O)[O-],.,56,.,.,.,60,
Cc1nc(CSc2ccc(Cl)cc2)cc(NCc2ccccc2)n1,.,73,.,.,.,79,
O=S(=O)(Nc1ncnc2sc3c(c12)CCC3)c1ccc2ccccc2c1,/,41,.,/,.,56,
C[C@@]12CCC=C[C@H]1[C@H](c1ccc3ccccc3c1Br)N(Cc1ccccc1)C2=O,.,50.1,.,.,.,76.3,
Cc1ccc(S(=O)(=O)C2C(=O)N(C)C3(C)CC2c2ccccc2O3)cc1C (stereo not given),.,79,.,.,.,85,
S=c1[nH]nc(-c2ccccc2)n1/N=C/c1ccc(-c2ccccc2Cl)o1,.,42,.,.,.,58,
CC(C)C[C@H]1CN([C@@H](Cc2ccccc2)CN2CCC[C@@H]2CN2C(=O)C(=O)NC[C@@H]2Cc2ccc(O)cc2)C(=O)C(=O)N1CC1CCCCC1,/,/,.,/,.,/,
